# Source: PubChem
# This is one part of a sample in which hits are shown more often than they occur.
# Shiga toxin inh: inhibitors of Shiga toxin in Vero cells; Vero cells, Shiga toxin protein synthesis inhibition reporter; inhibition, % at 38.7 µM; 290,000 compounds, 9.2% hits; AID 2315; in the data active = inhibition mostly above about 28%, no sharp cut-off; inactive = mostly below about 43%; note: 0% is about no effect
# FBPA Giardia inh: Giardia lamblia aldolase inhibition. purified Giardia FBPA. Potency, µM (series often up to 59.6 µM), without a hit: at the top dose activity, negative = inhibition, usual class: inhibitors. A8B2U2. 290,000 compounds, 0.71% hits; note: potency is the fitted concentration of half-maximal effect; % is set by controls: 0 for no effect and ±100 for the full control effect; nearly all actives have a fitted effect of over 55% in size
# Target sequence (A8B2U2 whole entry, looked up): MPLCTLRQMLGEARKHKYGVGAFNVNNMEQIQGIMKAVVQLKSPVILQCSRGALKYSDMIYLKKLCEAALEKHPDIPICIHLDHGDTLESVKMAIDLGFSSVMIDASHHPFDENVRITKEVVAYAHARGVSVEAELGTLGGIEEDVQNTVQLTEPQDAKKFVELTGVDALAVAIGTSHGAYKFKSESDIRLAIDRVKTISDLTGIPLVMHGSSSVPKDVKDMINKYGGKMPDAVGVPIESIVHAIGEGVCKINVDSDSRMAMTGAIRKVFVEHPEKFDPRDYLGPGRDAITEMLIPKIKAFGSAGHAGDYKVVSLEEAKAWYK
#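 40 nM FBPA preincubated 10 min at RT with compound (up to 57.5 uM final), then substrate plus GAPDH/TPI/NAD/arsenate coupling and diaphorase/resazurin added. Fluorescence read after 20 min at RT, 525/598 nm.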
# Tb PYK inh: inhibitors of Trypanosoma brucei pyruvate kinase. Q57TT1. TbPYK enzyme, Kinase-Glo Plus ATP luminescence, 45 min. Potency, µM (highest dose often 76.8 µM), inactives show top-dose activity, negative = inhibition, actives largely listed as inhibitors. 410,000 compounds, 0.12% hits; note: potency is the fitted concentration of half-maximal effect; % is set by controls: 0 for no effect and ±100 for the full control effect; nearly all actives have a fitted effect of over 50% in size
#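 Glycolytic pyruvate kinase of T. brucei was incubated with substrate, test compound and 130 uM ADP for 45 minutes at room temperature. Luminescent Kinase-Glo Plus signal was measured after 10 minutes.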
# CHX counter: counter-screen for Shiga toxin inhibitors: cycloheximide protein synthesis inhibition. 300,000 compounds, 12% hits. max response, %. cell reporter, cycloheximide protein synthesis inhibition counterscreen; in the data active = max response mostly above about 13%, no sharp cut-off; inactive = mostly below about 14%; note: read at 38.3 µM for the half of the compounds with a filed dose; 0% is about no effect
# LmPK inh: inhibitors of Leishmania mexicana pyruvate kinase; Q27686; 290,000 compounds, 0.37% hits; AID 1721; Potency, µM (series often up to 57.5 µM), for inactives: top-dose activity change, negative = inhibition, most hits filed as inhibitors; purified LmPK, Kinase-Glo ATP luminescence, 1 h; note: potency is the fitted concentration of half-maximal effect; % is set by controls: 0 for no effect and ±100 for the full control effect
#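 Purified LmPK (0.1 nM) converted ADP (0.1 mM) to ATP with PEP (0.5 mM) in imidazole buffer pH 7.2 with KCl and MgCl2, 1 h at room temperature. ATP was read by Kinase-Glo luminescence; data normalized to uninhibited and no-enzyme controls.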
# RE007 growth inh: less growth of the S. pombe RE007 Vpr strain; S. pombe RE007 Vpr strain, BacTiter-Glo ATP luminescence, 24 h; 360,000 compounds, 0.21% hits; Potency, µM (highest dose often 92.2 µM), for the others: at the top dose activity change, negative = less growth, actives largely listed as inhibitors; active = well fitted falling curve with a large enough effect; inconclusive = small, poorly fitted or top-dose-only effect; inactive = no such curve, though single readings can be large or run the other way; note: potency is the fitted concentration of half-maximal effect; % is set by controls: 0 for no effect and ±100 for the full control effect; nearly all actives have a fitted effect of over 50% in size
#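 Fission yeast strain RE007, carrying one chromosomally integrated HIV-1 vpr copy, was seeded at OD 0.01 in PMG+AL medium with 23 nL pinned compound. After 24 h at 30 °C and 99% humidity, viability was read by BacTiter-Glo luminescence.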
# Starred values were filed as active, the others as inactive; ? = inconclusive; · = no result given; + = active, no number; [ ] = another dose, or the depositor's remark. Unless noted, calls come from the whole dose curve; as a rule, active = well fitted curve in the direction sought with a large enough effect; inconclusive = small, poorly fitted or top-dose-only effect, or another doubt; inactive = no such curve, though single readings can be large; an effect the other way counts as inactive or inconclusive.
SMILES,Shiga toxin inh,FBPA Giardia inh,Tb PYK inh,CHX counter,LmPK inh,RE007 growth inh
CN(C)S(=O)(=O)N1CCC(Oc2cccc(C(=O)NC3CCOC3)c2)CC1 (stereo not drawn),23,·,5%,15*,-1%,-14%
O=C(NCCO)c1nc(C(=O)c2ccccc2)c2ccccc2n1,·,·,2%,·,·,-11%
Cc1nc2ccccn2c1C(=O)N/N=C/c1ccc2c(c1)OCO2,88*,-4%,-3%,59*,-6%,2%
O=C(c1cc(COc2c(F)cccc2F)on1)N1C[C@H]2CC[C@H]1C2,103*,·,6%,76*,-4%,7%
COc1ccc(C(=O)N/N=C/c2ccc(N3CCOCC3)o2)cc1OC,-7,?,32µM*,7,?,25%
CC1CCc2sc(C(=O)NNC(=S)NCC3CCCO3)cc2C1 (stereo not drawn),9,-9%,3%,7,-7%,6%
CN(C)CCCN(C(=O)COc1ccccc1)c1nc2cc3c(cc2s1)OCCO3,18,·,-5%,24*,-2%,8%
O=C(N/N=C/c1ccoc1)c1cccc([N+](=O)[O-])c1,27,·,1%,23,3%,-3%
COc1cccc(NC(=O)CN(c2cccc(OC)c2)S(C)(=O)=O)c1,-9,5%,-2%,-1,0%,-19%
Cc1ccc(C(=O)c2coc3ccc(O)c(CN4CCN(C)CC4)c23)cc1,73*,1%,-3%,15*,-4%,-13%
Cc1cccc(OCCn2c(-c3ccco3)nc3ccccc32)c1,23,·,0%,26*,-1%,-19%
c1ccc(-n2ncc3c(NCCN4CCCCC4)ncnc32)cc1,66*,-3%,2%,52*,-2%,-8%
CC1CCN(C(=O)c2cc(-c3ccc(Cl)c(Cl)c3)on2)CC1,20,-2%,-3%,1,2%,-18%
CCOC(=O)N1CCN(C(=O)CSCC(=O)Nc2nc(-c3ccc(-c4ccccc4)cc3)cs2)CC1,+,-2%,-9%,32*,-4%,-9%
CC(=O)N1SC(N)=NC1c1ccccc1 (stereo not drawn),64*,9%,3%,19,-7%,13%
CC1/C(=C\c2ccc(Cl)cc2)C(=O)C2CC1C2(C)C (stereo not drawn),-4,9%,8%,-2,-5%,15%
CC(=O)N1CCc2cc(Br)cc(S(=O)(=O)NCCc3cccc(C)c3)c21,·,·,-4%,·,·,·
CCOc1ccc2nc(SCc3ccc(OC)cc3)sc2c1,35,-5%,-8%,20*,2%,-2%
CCOC(=O)C1CCCN(Cc2ccc(OC)c(OCc3ccccc3)c2)C1 (stereo not drawn),-5,-24%,3%,-2,-11%,1%
COc1ccc(C(=O)Nn2c(SCc3ccc([N+](=O)[O-])cc3)nc3ccccc3c2=O)cc1,82*,9%,2%,25*,-1%,29%
CCOC(=O)NC1(NCc2ccccc2)Oc2ccccc2O1,-1,-14%,-19%,16*,-7%,-21%
COC(=O)CN(C)C(=O)c1ccc(OC2CCN(S(=O)(=O)N(C)C)CC2)cc1,33*,-5%,7%,21*,1%,9%
CN1CCN(c2ccc(NC(=O)CSc3ccccc3)cc2F)CC1,61*,3%,8%,49*,-4%,-4%
CCN1CC(CNC(=O)c2ccc3nc(Cc4cccc(Cl)c4)oc3c2)CC1=O (stereo not drawn),-12,4%,0%,-1,-3%,2%
CCOc1ccc(-c2nn(CC(=O)NC3CCCCC3)c3c2cnc2ccc(C)cc23)cc1,·,·,0%,·,·,·
SMILES,Shiga toxin inh,FBPA Giardia inh,Tb PYK inh,CHX counter,LmPK inh,RE007 growth inh
CCOc1ccccc1C(=O)NCc1ccc2c(c1)CCN2C(C)=O,·,·,0%,·,·,·
Cc1c([N+](=O)[O-])cc(C(=O)Nc2ccc3ncccc3c2)cc1[N+](=O)[O-],·,7%,4%,-1,8%,8%
CC(=O)c1ccc(NC(=O)c2noc(C)c2[N+](=O)[O-])cc1,63*,·,3%,31*,-2%,-24%
Cc1cccc(NC(=S)NC(=O)/C=C/c2ccco2)n1,121*,-23%,-8%,48*,-3%,-30%
Clc1ccc(-c2nc(Cc3ccccc3)no2)cc1,38,0%,-3%,31*,-2%,11%
O=C(/C=C/c1ccco1)NC(=S)Nc1ccccc1,·,?,-8%,42*,5%,?
Cc1ccc(-c2cc(-c3coc4ccc(Cl)cc4c3=O)c3c(n2)-c2ccccc2OC3)cc1,·,·,-6%,·,·,·
S=c1[nH]nc(Nc2ccc(Cl)cc2)s1,12,0%,?,1,-4%,-4%
CCOC(=O)N1CCN(C(=O)CSc2nc(=O)n3ccc(C)cc3n2)CC1,·,·,4%,·,·,5%
Cc1nc2ccc(NC(=O)c3cc(Cl)ccn3)cc2s1,82*,1%,-4%,62*,2%,-16%
COc1ccc(CCNC(=O)c2nnn(-c3ccc4c(c3)OCCO4)c2N)cc1OC,151*,-27%,-5%,70*,7%,9%
O=C(O)c1ccccc1Nc1cc(Cl)cc(Cl)c1,-1,?,·,-2,·,·
CCOC(=O)[C@]12CCC=C1N(Cc1cccc3ccccc13)C(=O)[C@H](CC(=O)NCC13CC4CC(CC(C4)C1)C3)C2,·,·,-7%,·,·,-17%
N/C(=N\c1nc2ccccc2o1)NC(=O)c1ccc([N+](=O)[O-])cc1,12,-3%,4%,-3,-1%,-15%
CC(=O)Nc1ccc2c(c1)ncn2C1CCCCC1,·,·,4%,·,·,6%
CC(=O)NC(c1ccccc1)c1nc(-c2cccc(C(F)(F)F)c2)cs1 (stereo not drawn),·,·,-9%,·,·,-1%
Cc1ccc(Cn2cc(S(=O)(=O)c3cccc(Cl)c3)c(=O)c3cc(F)c(N4CCCCC4)cc32)cc1,·,·,3%,·,·,·
COc1ccccc1-c1ccc(SCc2cccc(F)c2)nn1,66*,0%,1%,30*,0%,-29%
Cc1cc([N+](=O)[O-])c2ccccc2[n+]1[O-],-32,?,-1%,-4,-4%,14µM*
Cc1ccc(/C=C2/CCc3c([nH]c4ccccc34)C2=O)cc1,52*,5%,1%,29*,1%,6%
Cc1occc1C(=O)N/N=C/c1ccccn1,75*,0%,-12%,38*,?,-9%
CCc1nc2ccc(C(=O)NCCCN3CCCC3=O)cn2c1N(CC)C(C)=O,·,·,2%,·,·,-8%[18.4 µM]
CCOC(=O)N1CCN(C(=O)c2nc3ccccc3s2)CC1,73*,9%,2%,34*,-2%,21%
O=C(CCS(=O)(=O)Cc1ccccc1)Nc1nc2c(s1)CCCC2,3,0%,-7%,10,1%,-18%
CC(C)Cn1c(-c2nn(C)cc2Cl)n[nH]c1=S,-15,·,?,-1,13µM*,11%
CCn1c(C)nc2cc(C(=O)NN=Cc3ccccc3OC(F)F)ccc21,·,·,-8%,·,·,-1%
